Assay [1] in a line: binders of probe aFSTL3 on microarray, primary screen, stem cell growth factor project, biochemical, small-molecule microarray, fluorescence 635/667 (AID 1064).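 Further: measures binding of the biotinylated anti-FSTL3 antibody to printed compounds.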 Conditions: higher = more signal.
Assay [2] in a line: binders from COS7 lysate, DM2A8 probe, primary screen, torsin A project, cell lysate, small-molecule microarray, fluorescence 635/667 (AID 1065). Conditions: higher = more signal, COS7 lysate expressing mutant human TOR1A.
A short description of assay [3]: binders of probe aFGF2 on microarray, primary screen, stem cell growth factor project, biochemical, small-molecule microarray, fluorescence 635/667 (AID 1067).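 Further: measures binding of biotinylated aFGF2 protein to printed compounds on slides; z-score merges feature fluorescence and signal-to-noise across triplicate slides.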 The settings on record: higher = more signal.
A short description of assay [4]: binders of probe aFGF10 on microarray, primary screen, stem cell growth factor project, biochemical, small-molecule microarray, fluorescence 635/667 (AID 1071).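 Further: score merges 667 nm spot intensity and signal to noise from triplicate slides.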 Conditions: higher = more signal.
In assay [5] the target is Neurogenic locus notch homolog protein 2 (Homo sapiens) (UniProt Q04721). Briefly: Notch2 binders on small-molecule microarrays, primary screen, biochemical, small-molecule microarray, 635 nm fluorescence, stem cell growth factors (AID 1073). The settings on record: Notch2 binding, higher = more signal.
In assay [6] the target is Pro-neuregulin-1, membrane-bound isoform (Homo sapiens) (UniProt Q02297). Briefly: NRG1 binders on small-molecule microarrays, primary screen, psychiatric disease protein project, biochemical, small-molecule microarray, fluorescence 635/667 (AID 1075).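 Further: score combines 667 nm spot fluorescence with signal to noise.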 Conditions: NRG1 binding, 635 nm fluorescence, higher = more signal.
Sequence of Pro-neuregulin-1, membrane-bound isoform (Homo sapiens) (Q02297 whole entry, looked up, the tested form may be a part, canonical isoform): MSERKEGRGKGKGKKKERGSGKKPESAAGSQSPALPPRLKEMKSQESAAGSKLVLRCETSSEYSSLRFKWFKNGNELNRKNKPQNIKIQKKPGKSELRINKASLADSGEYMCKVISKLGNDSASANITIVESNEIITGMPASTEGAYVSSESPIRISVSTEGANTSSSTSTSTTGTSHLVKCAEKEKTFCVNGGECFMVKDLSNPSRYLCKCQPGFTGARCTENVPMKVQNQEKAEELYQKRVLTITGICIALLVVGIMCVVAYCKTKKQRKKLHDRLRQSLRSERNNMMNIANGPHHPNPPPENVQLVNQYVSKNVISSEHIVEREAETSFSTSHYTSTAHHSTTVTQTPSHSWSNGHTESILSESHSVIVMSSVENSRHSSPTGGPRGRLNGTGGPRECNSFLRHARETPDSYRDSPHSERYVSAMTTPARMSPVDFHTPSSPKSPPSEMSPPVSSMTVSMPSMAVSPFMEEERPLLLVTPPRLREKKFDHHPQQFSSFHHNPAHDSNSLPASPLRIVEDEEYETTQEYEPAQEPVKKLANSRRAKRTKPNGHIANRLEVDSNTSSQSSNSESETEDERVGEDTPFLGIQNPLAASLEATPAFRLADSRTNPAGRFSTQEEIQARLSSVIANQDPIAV
The subject of assay [7] is Neuregulin-1 EGF-like domain. Briefly: binders of neuregulin-1 EGF-like domain, primary screen, biochemical, small-molecule microarray, 635 nm fluorescence (AID 1081).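 Further: binding of the protein to compounds printed on small-molecule microarray slides.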 Conditions: small-molecule microarray binding, higher = more signal.
Assay [8] is described as follows: FRG1 promoter luciferase signal modulators, primary screen, FRG1 inhibition for FSHD, cell-based, C2C12 myotubes, firefly/Renilla luciferase, luminescence (AID 1084). The settings on record: higher = more signal, called active from +8 up or from −8 down.
The nature of assay [9]: binders of probe aFST on microarray, primary screen, stem cell growth factor project, biochemical, small-molecule microarray, fluorescence 635/667 (AID 1086).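 Further: score merges 667 nm fluorescence with signal-to-noise of each printed compound spot.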 The settings on record: higher = more signal.
Assay [10] is described as follows: binders of probe aHhip on microarray, primary screen, stem cell growth factor project, biochemical, small-molecule microarray, fluorescence 635/667 (AID 1087).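 Further: score merges spot fluorescence at 667nm with spot signal to noise ratio.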 Conditions: higher = more signal.
Assay [11] relates to PRMT1 (protein arginine N-methyltransferase 1). Briefly: PRMT1 binders on small-molecule microarrays, primary screen, biochemical, small-molecule microarray, 635 nm fluorescence (AID 1088).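 Further: binding of Prmt1 protein to compounds spotted on small-molecule microarray slides.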 The settings on record: small-molecule microarray binding, higher = more signal.
Assay [12] can be described thus: yeast growth modulation, basal conditions, primary screen, YJM789 clinical isolate, OD600, 24 h (AID 1089).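 Further: growth of clinical yeast isolate S. cerevisiae YJM 789 seeded 1000 cells per well; test concentration not given here.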 Conditions: S. cerevisiae YJM789 growth, higher = more signal, called active from +8 up or from −8 down.
Assay [13] is described as follows: fission yeast growth modulation, primary screen, strain 972, OD600, 24 h, no modulator (AID 1090).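 Further: basal condition with compound alone and no growth modifier present; test concentration not given here.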 The settings on record: S. pombe 972 growth, higher = more signal, called active from +8 up or from −8 down.
Assay [14] can be described thus: S. cerevisiae growth modulation with rapamycin, primary screen, strain BY4716, OD600, 96 h (AID 1091). Further: test concentration not given here. The settings on record: higher = more signal, called active from +8 up or from −8 down.
The target in assay [15] is Torsin-1A-interacting protein 2 (Homo sapiens) (UniProt Q8NFQ8). Briefly: LULL1 binders on small-molecule microarray, primary screen, cell lysate, human LULL1 lysate, 635/667 nm fluorescence (AID 1092).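 Further: probe is lysate of COS7 cells overexpressing human LULL1; score merges per-feature 667 nm fluorescence with signal-to-noise.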 Conditions: hLULL1 lysate binding, 635 nm fluorescence, higher = more signal.
Sequence of Torsin-1A-interacting protein 2 (Homo sapiens) (Q8NFQ8 whole entry, looked up): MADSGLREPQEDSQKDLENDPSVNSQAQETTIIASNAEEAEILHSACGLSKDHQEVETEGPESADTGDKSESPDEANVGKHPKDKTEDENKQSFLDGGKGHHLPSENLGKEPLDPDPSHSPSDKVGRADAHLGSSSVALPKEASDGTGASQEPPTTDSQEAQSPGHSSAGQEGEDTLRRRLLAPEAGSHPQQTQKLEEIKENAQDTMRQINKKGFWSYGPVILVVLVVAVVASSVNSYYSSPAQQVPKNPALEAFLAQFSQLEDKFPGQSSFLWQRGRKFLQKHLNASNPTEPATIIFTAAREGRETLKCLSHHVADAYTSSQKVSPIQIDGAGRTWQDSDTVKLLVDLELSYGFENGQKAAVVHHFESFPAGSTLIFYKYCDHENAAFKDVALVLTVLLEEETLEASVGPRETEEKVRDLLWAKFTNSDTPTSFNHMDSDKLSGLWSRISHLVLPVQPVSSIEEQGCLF
The nature of assay [16]: E. coli growth modulation, two-sided OD650, primary screen, E. coli filamentation project, strain DRC41, 24 h (AID 1093).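 Further: MC1000 strain lacking acrAB efflux and sulA so SOS filamentation is blocked; test concentration not given here.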 Conditions: OD650, 24 h, higher = more signal, called active from +8 up or from −8 down.
Assay [17] is described as follows: small-molecule microarray binders of probe aLefty2, primary screen, biochemical, biotinylated probe, 635/667 nm fluorescence (AID 1094).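 Further: score merges spot fluorescence near 667 nm with spot signal-to-noise ratio.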 The settings on record: higher = more signal.
Assay [18] relates to Noggin (protein binding on small-molecule microarray). Briefly: Noggin binders on small-molecule microarray, primary screen, biochemical, 635/667 nm fluorescence (AID 1095).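 Further: score merges 667 nm feature fluorescence with signal to noise over triplicate slides.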 The settings on record: 635 nm fluorescence, higher = more signal.
Assay [19] has as its target Neurogenic locus notch homolog protein 3 (Homo sapiens) (UniProt Q9UM47). Nature of the assay: NOTCH3 binders on small-molecule microarray, primary screen, biochemical, 635/667 nm fluorescence (AID 1096). The settings on record: NOTCH3 binding, 635 nm fluorescence, higher = more signal.
Assay [20] is described as follows: small-molecule microarray binders of probe aEGFR, primary screen, biochemical, biotinylated probe, 635/667 nm fluorescence (AID 1097).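 Further: probe is a biotinylated anti-EGFR antibody binding compounds printed on slides; score combines fluorescence near 667 nm and signal to noise of each spot.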 The settings on record: higher = more signal.

Molecules are shown by their SMILES. Active and inactive are the calls of the source.

Sequence of Neurogenic locus notch homolog protein 3 (Homo sapiens) (Q9UM47 whole entry, looked up): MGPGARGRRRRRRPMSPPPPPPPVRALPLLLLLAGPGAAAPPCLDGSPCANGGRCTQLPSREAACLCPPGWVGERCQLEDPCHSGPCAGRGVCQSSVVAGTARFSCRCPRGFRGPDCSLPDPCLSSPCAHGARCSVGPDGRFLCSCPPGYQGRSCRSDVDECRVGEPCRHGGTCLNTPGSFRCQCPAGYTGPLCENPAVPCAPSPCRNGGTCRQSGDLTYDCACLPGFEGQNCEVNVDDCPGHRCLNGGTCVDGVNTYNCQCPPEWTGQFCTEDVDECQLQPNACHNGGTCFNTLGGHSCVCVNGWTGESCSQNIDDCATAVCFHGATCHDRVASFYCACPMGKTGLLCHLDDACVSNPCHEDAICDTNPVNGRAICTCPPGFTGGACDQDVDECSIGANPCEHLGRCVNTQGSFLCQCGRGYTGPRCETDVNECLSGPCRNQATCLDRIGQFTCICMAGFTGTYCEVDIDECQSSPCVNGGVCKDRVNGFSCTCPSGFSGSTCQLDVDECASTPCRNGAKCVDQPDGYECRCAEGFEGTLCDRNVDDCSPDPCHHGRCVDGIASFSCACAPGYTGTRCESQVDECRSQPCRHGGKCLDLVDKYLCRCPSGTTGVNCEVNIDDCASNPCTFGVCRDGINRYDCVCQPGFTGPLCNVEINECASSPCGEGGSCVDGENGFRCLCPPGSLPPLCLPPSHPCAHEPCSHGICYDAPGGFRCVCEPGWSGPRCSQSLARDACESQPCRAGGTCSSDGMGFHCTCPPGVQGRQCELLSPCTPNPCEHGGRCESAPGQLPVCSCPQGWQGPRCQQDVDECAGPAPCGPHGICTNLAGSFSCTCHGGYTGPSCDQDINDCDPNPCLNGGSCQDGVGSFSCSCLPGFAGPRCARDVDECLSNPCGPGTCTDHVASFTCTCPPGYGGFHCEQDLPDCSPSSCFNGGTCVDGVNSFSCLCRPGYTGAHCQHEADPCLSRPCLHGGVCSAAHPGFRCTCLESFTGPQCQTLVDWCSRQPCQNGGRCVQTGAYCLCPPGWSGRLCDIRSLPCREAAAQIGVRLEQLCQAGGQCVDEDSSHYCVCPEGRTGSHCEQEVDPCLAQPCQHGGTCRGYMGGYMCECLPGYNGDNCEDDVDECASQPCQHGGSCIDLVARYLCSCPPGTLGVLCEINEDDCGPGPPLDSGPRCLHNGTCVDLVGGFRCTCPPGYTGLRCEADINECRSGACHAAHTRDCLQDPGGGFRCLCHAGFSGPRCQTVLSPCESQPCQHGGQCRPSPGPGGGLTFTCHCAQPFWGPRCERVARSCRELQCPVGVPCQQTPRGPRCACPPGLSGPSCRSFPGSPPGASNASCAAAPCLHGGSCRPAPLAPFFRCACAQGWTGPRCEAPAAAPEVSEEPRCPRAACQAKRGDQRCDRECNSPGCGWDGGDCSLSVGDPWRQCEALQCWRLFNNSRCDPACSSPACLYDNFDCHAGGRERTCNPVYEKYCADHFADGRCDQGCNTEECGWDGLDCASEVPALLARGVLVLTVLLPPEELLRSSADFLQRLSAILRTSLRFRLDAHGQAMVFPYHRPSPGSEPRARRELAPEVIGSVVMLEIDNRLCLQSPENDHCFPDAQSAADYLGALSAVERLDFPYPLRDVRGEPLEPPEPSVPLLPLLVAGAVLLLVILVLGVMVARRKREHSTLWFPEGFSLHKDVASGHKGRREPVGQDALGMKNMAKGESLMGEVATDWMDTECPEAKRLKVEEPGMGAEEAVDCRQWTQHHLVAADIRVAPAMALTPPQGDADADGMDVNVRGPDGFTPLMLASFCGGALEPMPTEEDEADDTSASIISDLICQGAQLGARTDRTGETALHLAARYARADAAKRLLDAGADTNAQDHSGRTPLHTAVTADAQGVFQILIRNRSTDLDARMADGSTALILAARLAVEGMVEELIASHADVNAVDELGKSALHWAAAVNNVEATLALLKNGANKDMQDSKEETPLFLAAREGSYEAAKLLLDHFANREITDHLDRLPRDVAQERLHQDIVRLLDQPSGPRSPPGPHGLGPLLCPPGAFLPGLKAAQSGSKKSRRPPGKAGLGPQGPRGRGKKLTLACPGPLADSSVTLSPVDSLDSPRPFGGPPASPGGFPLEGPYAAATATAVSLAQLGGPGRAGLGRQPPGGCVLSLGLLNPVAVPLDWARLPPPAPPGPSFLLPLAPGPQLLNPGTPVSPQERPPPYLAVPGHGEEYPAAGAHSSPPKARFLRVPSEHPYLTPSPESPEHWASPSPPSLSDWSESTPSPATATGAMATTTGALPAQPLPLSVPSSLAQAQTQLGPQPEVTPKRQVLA

Take `NC(=O)[C@@H]1[C@H]2C(=O)O[C@H](c3ccccc3)[C@H](c3ccccc3)N2[C@H](c2ccc(O)cc2)[C@@]12C(=O)Nc1ccccc12`: the composite z-score was 0.241 in assay [1]; -0.933 in [2]; -0.179 in [3]; 0.0547 in assay [4]; -0.985 in assay [5]; 2.01 in [6]. The composite z-score in assay [7] is 0.476; in [9], -0.114; in assay [10] it was -0.314; in assay [11] it was 1.41; in assay [15], 3.53; in assay [17] it was -0.107. In addition, the composite z-score is -0.952 in [18], 0.118 in assay [19] and -0.289 in assay [20]. For the same compound, the z-score is 0.308 (inactive) in assay [8]; 0.0549 (inactive) in assay [12]; -1.41 (inactive) in [13]; 0.386 (inactive) in [14]; 1.11 (inactive) in assay [16].
With `CN1C=C(C(=O)OCCS(C)(=O)=O)C(C(=O)OCCS(C)(=O)=O)=CC(c2ccc(CO)cc2)=CC1C1CC1` (stereo not given), the composite z-score was -0.0965 in assay [1]; 0.528 in assay [2]; -0.0824 in assay [3]; 0.0351 in assay [4]; -0.0701 in assay [5]; 1 in assay [6]. Moreover, the composite z-score in assay [7] was 1.27; in assay [9], -0.0993; in [10] it was -0.0994; in assay [11] it was 0.522; in assay [15] it was 1.33; in assay [17] it was -0.22. For the same compound, the composite z-score was 0.425 in assay [18], 0.415 in assay [19] and -0.103 in assay [20]. In addition, the z-score in assay [8] was 0.849 (inactive); in assay [12], 0.243 (inactive); in assay [13] it was -1.34 (inactive); in assay [14], 0.678 (inactive); in assay [16], 0.108 (inactive).
On to `COCCOC(=O)N1C(=O)[C@@]2(c3cc(C#CCCO)ccc31)[C@H](C(=O)N1CCCCCCC1)[C@H]1C(=O)O[C@H](c3ccccc3)[C@H](c3ccccc3)N1[C@@H]2c1ccc(OCCO)cc1`, for which the composite z-score worked out at 3.17 in assay [1]; 0.912 in [2]; 0.68 in assay [3]; 0.395 in [4]; 1.25 in assay [5]; 1.01 in [6]. Moreover, the composite z-score was found to be 1.18 in assay [7]; 2.87 in assay [9]; 0.0111 in assay [10]; 1.51 in assay [11]; 3.52 in assay [15]; 1.53 in assay [17]. In addition, the composite z-score in assay [18] came to 1.55; in assay [19], 0.93; in assay [20], 1.04. For the same compound, the z-score in [8] was -1.07 (inactive); in assay [12] it was 1.33 (inactive); in assay [13], 1.3 (inactive); in [14] it was 2.08 (inactive); in assay [16], 0.584 (inactive).
As for `O=C1C2C=CC(C(O)c3cccc4ccccc34)N(Nc3ccccc3F)C2C(=O)N1c1ccccc1` (stereo not given), the composite z-score in assay [1] was 0.154; in [2], -0.371; in [3], -0.0209; in assay [4] it was 0.64; in assay [5] it was 1.67; in assay [6] it was 1.27. Moreover, the composite z-score in assay [7] is 1.23; in [9] it was 1.23; in [10], -0.0672; in assay [11] it was 1.54; in assay [15], 3.69; in assay [17], 0.13. The composite z-score in assay [18] is 0.0926; in assay [19], 1.12; in [20], 0.222. The z-score in assay [8] is 0.856 (inactive); in [12] it was 0.0692 (inactive); in assay [13], 0.865 (inactive); in [14] it was 1.01 (inactive); in assay [16], -0.316 (inactive).
Turning to `C=CCC(OC(C)=O)[C@@H]1[C@@H](N(Cc2ccc(-c3ccccc3)cc2)C(=O)Cc2ccc(OC)cc2)c2cc(OCCCO)ccc2N1C(=O)Cc1ccc2ccccc2c1` (stereo not given in full), the composite z-score in assay [1] was -0.214; in assay [2], 0.735; in [3] it was -0.0891; in assay [4], 0.0163; in assay [5] it was -0.299; in [6] it was -0.32. Besides, the composite z-score in [7] was -0.504; in [9] it was 0.0346; in [10], -0.144; in assay [11] it was -0.137; in assay [15], 1.09; in assay [17] it was -0.153. Further, the composite z-score in [18] was -0.688; in [19], -0.0042; in assay [20], -0.177. Moreover, the z-score was -0.952 (inactive) in assay [8]; -0.74 (inactive) in assay [12]; -0.619 (inactive) in assay [13]; -0.238 (inactive) in [14]; -0.263 (inactive) in assay [16].

The values are drawn from PubChem BioAssay.
